# Over roughly 110,000 compounds, “z-score” has its median near -0.1; the highest 2% begin near 2. Shown is part of a subset that was picked to be rich in the highest values. Calls of active or inactive are those of the source.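 How the source made its calls: active means z-score in the third read window above 3 or below -3; inactive means the rest.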
# Target: Metabotropic glutamate receptor 8 (Rattus norvegicus) (UniProt P70579)
# Experiment: rat mGluR8 modulators via GIRK flux, primary screen, cell-based, thallium flux, HTS (AID 488969)
# Settings: HEK293 rat mGluR8, GIRK (G protein-gated inwardly rectifying potassium channel) thallium flux, FluoZin2; at 10 µM; stronger effect = higher value; submaximal glutamate (EC20) added with thallium
# Metabotropic glutamate receptor 8 (Rattus norvegicus), sequence (P70579 whole entry, looked up): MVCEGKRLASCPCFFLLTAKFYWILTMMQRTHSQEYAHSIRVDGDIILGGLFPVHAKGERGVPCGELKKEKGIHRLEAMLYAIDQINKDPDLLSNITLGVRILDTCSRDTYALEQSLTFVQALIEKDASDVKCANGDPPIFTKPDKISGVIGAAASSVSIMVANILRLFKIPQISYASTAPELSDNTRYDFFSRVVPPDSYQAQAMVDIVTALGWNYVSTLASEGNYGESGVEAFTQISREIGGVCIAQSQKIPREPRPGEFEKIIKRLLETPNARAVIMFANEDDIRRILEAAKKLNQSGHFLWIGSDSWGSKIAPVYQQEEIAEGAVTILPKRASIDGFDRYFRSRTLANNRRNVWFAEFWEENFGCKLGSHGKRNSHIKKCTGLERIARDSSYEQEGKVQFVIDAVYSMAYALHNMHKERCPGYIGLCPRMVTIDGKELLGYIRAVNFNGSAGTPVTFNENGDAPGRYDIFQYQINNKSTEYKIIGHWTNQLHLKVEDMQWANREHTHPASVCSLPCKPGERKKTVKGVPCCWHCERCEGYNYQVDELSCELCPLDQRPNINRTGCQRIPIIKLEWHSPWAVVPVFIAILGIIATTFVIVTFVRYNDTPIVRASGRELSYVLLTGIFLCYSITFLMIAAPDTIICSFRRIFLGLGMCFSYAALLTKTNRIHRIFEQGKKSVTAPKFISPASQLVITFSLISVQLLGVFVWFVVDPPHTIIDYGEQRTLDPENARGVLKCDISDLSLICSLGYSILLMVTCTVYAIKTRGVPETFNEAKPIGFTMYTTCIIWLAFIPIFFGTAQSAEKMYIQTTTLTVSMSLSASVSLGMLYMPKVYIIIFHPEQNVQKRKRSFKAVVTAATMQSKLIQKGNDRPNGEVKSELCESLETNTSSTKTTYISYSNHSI
row,SMILES,z-score
1,O=c1c2c(nc3c(-c4ccc(Cl)cc4)c[nH]n13)CCCC2,12 (active)
2,CC1=CC(C)(C)Nc2ccc(OC(=O)C(Cc3ccccc3)N3C(=O)C4CCCCC4C3=O)cc21 (stereo not given),2.63
3,CN(C)c1ccc(/C=N\NC(=S)SCN2C(=O)C3CCC(C)(C2=O)C3(C)C)cc1 (stereo not given),1.74
4,Cc1oc(-c2cccc(Cl)c2)nc1CN1CCC(C(=O)NCC2CCCO2)CC1 (stereo not given),-0.375
5,COC(=O)c1ccccc1NC(=S)NC(=O)c1ccc(C)cc1,2.94
6,CCOC(=O)N1CCC(NC(=O)c2cnn3c2NC(c2ccco2)CC3C(F)(F)F)CC1 (stereo not given),4.33 (active)
7,O=C(Nc1cccc(Cl)c1)Nc1cccc(Cl)c1,0.0262
8,CC(C)OP(=O)(OC(C)C)C1(O)C(=O)Nc2ccccc21 (stereo not given),-0.0437
9,Cc1ccc(OCc2n[nH]c(=S)n2C2CCCCC2)cc1,-1.04
10,COc1ccc([C@@H]2Sc3cc(OC)ccc3N(CCN(C(C)C)C(C)C)C(=O)[C@H]2OC(C)=O)cc1,2.62
11,CCn1c(-c2nn(C)c(C)c2Cl)n[nH]c1=S,-0.461
12,CCCn1c(SCC(=O)/C(C#N)=C(\C)N)n[nH]c1=O,-0.649
13,COC(=O)Nc1sc(C(=O)N(C)C)c(C)c1C(=O)OC,0.175
14,O=C(Nc1ccc(F)cc1)C(c1ccccc1)N1CCN(C(=O)c2ccco2)CC1 (stereo not given),-0.404
15,Cc1ccc(NC(=O)c2c(Cl)n(C)c3ccccc23)cc1,-0.377
16,Cc1ccc(CN(Cc2ccc(C)o2)C(=S)NCC(=O)O)cc1,-0.00212
17,CCn1cc(/C=N/NS(=O)(=O)c2ccc(C)cc2)c(C)n1,-0.045
18,CCN(C(=O)c1cc2ccccc2oc1=O)c1cccc(C)c1,0.00276
19,c1ccc(C2(c3ccccc3)OCC(Cn3cncn3)O2)cc1 (stereo not given),0.218
20,CCCn1c(SCC(=O)NC2CCCCC2C)n[nH]c1=O (stereo not given),0.79
21,C/C(CC(=O)NCC(C)C)=N\NC(=O)COc1cc(C)c(Br)cc1Br,5.36 (active)
22,CC(C)(C)C1CCC(OCC(O)CN2CCN(c3ccccc3)CC2)CC1 (stereo not given),-0.235

row,SMILES,z-score
1,CCOc1ccc(C(=O)CN2CCN(S(=O)(=O)c3ccc(Br)cc3)CC2)cc1,4.08 (active)
2,S=C(NCc1ccccc1)NCc1cccc(CNC(=S)NCc2ccccc2)c1,2.84
3,CCN(CC)c1nc2ccccc2c(N)c1-c1ccccc1,0.0637
4,O=C(Cn1nnc(-c2ccccc2)n1)Nc1ccc2c(c1)OCO2,0.199
5,CCOC(=O)c1nnn(-c2nonc2N)c1COc1ccc(F)cc1,-0.0888
6,Cc1cc(-c2ccccc2)c(C#N)c(=S)[nH]1,0.152
7,Cn1c(=O)c2c(nc3sccn32)n(C)c1=O,3.7 (active)
8,Nc1ccc(Cl)c(-c2nc3ncccc3o2)c1,0.714
9,CCCCN(CC)CCCNC(=O)c1cc2c(=O)n(C)c3ccccc3c2n1C,2.54
10,Cc1noc(C)c1S(=O)(=O)N1CCC(Cc2ccccc2)CC1,2.68
11,COc1ccc(CCNC(=O)c2c(-c3ccccc3Cl)noc2C)cc1,0.099
12,CCOC(=O)C1C(=O)CC(C)(O)C(C(=O)OCC)C1c1ccc(OC)cc1 (stereo not given),-0.0838
13,O=C(NC(=S)N1CCCc2ccccc21)c1ccc([N+](=O)[O-])cc1,14.7 (active)
14,O=C(CNc1ccc(C(F)(F)F)cc1[N+](=O)[O-])OCC(=O)c1ccccc1,-0.875
15,CCC(N1CCOC1=O)S(=O)(=O)c1ccc(C)cc1 (stereo not given),-0.148
16,O=C(Nc1cccnc1)Nc1ccccc1Cl,0.0762
17,CNC(=O)CCCCCNS(=O)(=O)c1ccc(C)cc1,0.0156
18,CC(C)CCn1c(Oc2ccccc2Cl)nc2c1c(=O)n(C)c(=O)n2C,-0.1
19,CC(=O)c1cc(OC(=O)N2CCOCC2)ccc1OC(=O)N1CCOCC1,-0.376
20,Cc1ccc(-n2nnnc2SC(C)C(=O)NCC(=O)Nc2ccc(F)c(F)c2F)c(C)c1 (stereo not given),-0.287
21,O=C(Nc1ccc(Cl)c(Cl)c1)Nc1cc(S(=O)(=O)N2CCOCC2)ccc1N1CCCC1,0.00467
22,COCCn1c(=S)[nH]c2cc(C(=O)N3CCC(C(N)=O)(N4CCCCC4)CC3)ccc2c1=O,-0.286

row,SMILES,z-score
1,Cc1cc(NS(=O)(=O)c2ccc(NC(=O)c3cc(-c4ccccc4Cl)nc4ccccc34)cc2)no1,-1.51
2,NC(N)=NS(=O)(=O)c1ccc(NC(=S)NC(=O)c2sc3ccccc3c2Cl)cc1,0.0467
3,CCCCn1c(SCC(=O)NC(C)CC)nc2ccc(N3CCOCC3)cc2c1=O (stereo not given),0.126
4,CCCOc1ccc(C2(C(=O)O)CCCC2)cc1,0.219
5,Cc1oc(-c2ccccc2)nc1CS(=O)CC(=O)O (stereo not given),2.52
6,CN1CCN(C(=S)Nc2cccc(C(F)(F)F)c2)CC1,-0.213
7,N#CC(c1cccc(Cl)c1)c1ccc2c(C(F)(F)F)cc(C(F)(F)F)nc2n1 (stereo not given),10.5 (active)
8,Cn1nc(Oc2nc(N3CCOCC3)nc(N3CCOCC3)n2)ccc1=O,0.165
9,Cc1ccc(CNC(=O)C(=O)NCCCn2ccnc2)cc1,-0.281
10,CC12CCC(C(=O)N(CC(O)CN3CCCCC3)C1=O)C2(C)C (stereo not given),0.169
11,COc1ccc(C(=O)n2nc(C)cc2C)cc1OC,-0.221
12,COc1ccccc1NC(=O)COC(=O)c1ccc2c(c1)nc(C)n2-c1ccccc1,-0.283
13,O=C1OCCC1Sc1nc2ccccc2n1Cc1ccccc1 (stereo not given),-1.37
14,COc1ccc(-n2nnnc2SCC(=O)N2CCOCC2)cc1,3.28 (active)
15,CCCN1CCC(NC(=O)Nc2ccccc2C(=O)OC)CC1,-0.336
16,C=CCN(c1ccc(C(=O)NCCc2ccccc2)cc1)S(C)(=O)=O,-0.00787
17,Cc1cc(C)n(-c2nc(NCC3CCCO3)c3c4c(sc3n2)COC(C)(C)C4)n1 (stereo not given),-2
18,CCN(CC)C(=O)COc1cc(C)cc2oc(=O)cc(-c3ccccc3)c12,-0.189
19,Cn1ccnc1SCC(=O)c1cc2ccccc2o1,0.608
20,CC(=O)Nc1ccc(Oc2cc(C#N)c(C#N)cc2N2CCOCC2)cc1,0.123
21,CCC(c1nnc(SCC(=O)Nc2nnc(-c3ccccc3)o2)o1)N(C)C (stereo not given),-0.0751
22,O=C(NC(=S)Nc1ccc(N2CCOCC2)cc1)c1ccc2c(c1)OCCO2,0.0862

row,SMILES,z-score
1,Cn1c(CN2CCN(C(=O)c3ccccc3)CC2)nc2cc([N+](=O)[O-])ccc21,0.0497
2,Cc1ccc(NC(=S)N/C(=N/S(=O)(=O)c2ccccc2)c2ccccc2)cc1,1.36
3,Cc1oncc1C(=S)Nc1ccccc1,12.4 (active)
4,CSc1ccccc1NC(=O)c1ccoc1C,-0.082
5,Cc1cc(C)c(NC(=O)C2CCCCN2C)c(C)c1 (stereo not given),-0.0533
6,Cc1oc(-c2ccccc2)nc1CC(=O)O,-0.979
7,CCCn1cc(NC(=O)c2cc(-c3ccccc3)on2)cn1,13 (active)
8,O=C(Nc1nnc(-c2ccc(Cl)cc2)o1)NC1CCCCC1,-0.0226
9,CCN(CC)CCCNC(=O)c1cc(-c2ccc(O)cc2)on1,0.686
10,Cc1cc2c(cc1C)NC(=O)CC(C(F)(F)C(F)(F)C(F)(F)F)=N2,-0.139
11,CCCn1c(=N)n(CCOCCOCCn2c(=N)n(CCC)c3ccccc32)c2ccccc21,0.012
12,Cc1c(C2Nc3ccccc3NC3=C2C(=O)CC(C)(C)C3)cnn1C (stereo not given),4.64 (active)
13,CCC1(C)C(Nc2c(C)cccc2C)=NC(=S)N1c1ccc(NC(C)=O)cc1 (stereo not given),-0.38
14,Cc1cc(C(F)F)n2ncc(C(=O)NCCc3ccc(Cl)cc3)c2n1,-0.612
15,O=S(=O)(c1ccc(F)cc1)N1CCN(c2ncnc3c2cnn3-c2ccccc2)CC1,2.11
16,Cc1nn(CC(=O)Nc2cccc(S(N)(=O)=O)c2)c(C)c1[N+](=O)[O-],-0.212
17,CSc1cc(C)n(-c2ccccc2)c(=S)c1C(C)=O,-0.0675
18,COc1ccc(COC(=O)NNC(=O)c2ccccc2Cl)cc1,0.289
19,COC(=O)c1ccc(Cl)c(NC(=O)CN2CCN(C)CC2)c1,4.17 (active)
20,O=C(/C=C/c1ccc(F)cc1)c1ccccc1Br,-0.272
21,Cc1ccccc1OCc1nc2ccccc2c(=O)n1/N=C/c1cccc([N+](=O)[O-])c1,-0.0563
22,C=CCNC(=O)C1CC(=O)N(c2ccc(OCC(=O)Nc3ccc(C)cc3)cc2)C1 (stereo not given),0.104

row,SMILES,z-score
1,COc1ccccc1OC1=NS(=O)(=O)c2ccccc21,-0.276
2,CCOC(=O)c1ccc(NC(=O)c2ccccc2)cc1,-0.0754
3,O=C(Nc1ccccc1)c1ccccc1NS(=O)(=O)c1ccc(Cl)s1,-3.39 (active)
4,O=S(=O)(Cc1ccccc1Cl)CC(O)COc1ccccc1Cl (stereo not given),-0.273
5,O=C(NCc1ccc(F)cc1)C1CCN(C(=O)NCc2ccccc2)CC1,0.336
6,CCOC(=O)c1sc(NC(=O)CN2CCCC2)c(C(=O)OCC)c1C,-0.225
7,O=c1c2c(nc3cc(-c4cccc(Cl)c4)[nH]n13)CCC2,0.391
8,Nc1nc(SCC(=O)N2CCc3ccccc32)[nH]c(=O)c1-c1ccccc1,0.47
9,Cc1cccc(NC(=S)NC(=O)CCc2ccccc2)c1,2.74
10,O=C(c1ccco1)N1CCCN(C(=O)c2ccco2)CC1,-0.354
11,Cc1cc(C)cc(-n2c(SC(C)C(=O)NCc3ccc4c(c3)OCO4)nc3ccccc3c2=O)c1 (stereo not given),-0.19
12,COCCCNC(=S)N1CCN(C(=O)c2ccco2)CC1,-0.034
13,Cc1c(C(=O)NCc2ccccc2)oc2ccc(S(=O)(=O)N3CCC4(CC3)OCCO4)cc12,-0.293
14,O=C(NC1CCCC1)C(c1ccccc1)N(C(=O)c1ccno1)c1ccccc1 (stereo not given),0.315
15,Cc1cc2c(nn1)CCc1nonc1-2,0.0142
16,S=C(NCCc1ccccc1)N1CCN(Cc2ccccc2)CC1,-0.499
17,CCOC(=O)/C(C#N)=C/c1cc2ccccc2nc1Cl,-0.3
18,CCn1cc(C2=NC(C)(C)CO2)c2ccccc21,-0.521
19,Cc1csc(N(C(=O)c2cccc(S(=O)(=O)N3CCCC3)c2)c2ccccc2)n1,-0.475
20,CN1CCN(C(=O)NC2CCCCC2)CC1,-0.173
21,CCN=C1SCC(=O)N1c1ccc(OC)cc1,-0.307
22,CCCCOC(=O)c1ccc(NC(=O)Nc2ccc(OC)c(OC)c2)cc1,-0.113
